PubChem BioAssay (EPA / NIEHS)
“And” between values parts separate entries of the source, which are not always exact repeats. Identical values can stand only once. More than one record can exist for a structure, and the calls need not agree. The source made the active and inactive calls. Rule for the calls: active = hit-call score of the fitted dose curve at least 0.9, where 1 is the maximum; inactive = score below 0.9.

Assays:
[1] = molecular target: CCAAT/enhancer-binding protein beta (Homo sapiens) (UniProt P17676); assay: ATG_C_EBP_CIS: Attagene CIS-FACTORIAL HepG2 Assay for human CCAAT/Enhancer Binding Protein (C/EBP) beta (AID 2282927); settings: HepG2 Attagene cis-factorial transcription factor reporter; actives raise or lower the signal
How it was run: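 Changes in reporter mRNA, rather than exogenous chimeric receptor activity, reflect native C/EBP signalling in transfected HepG2 cells dosed for 24 h; transcripts are detected by RT-PCR and capillary electrophoresis.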

[2] = ATG_DR4_LXR_CIS: Attagene CIS-FACTORIAL HepG2 Assay for human Liver X Receptor (LXR), DR4 submotif (AID 2282929); settings: HepG2 Attagene DR4 cis-reporter, mRNA transcription; AC50: actives raise or lower the signal unless noted; outcome: actives raise or lower the signal unless noted
How it was run: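 Endogenous factor activity at a DR4 cis-element is read as reporter mRNA in transiently transfected HepG2 cells. Exposure lasts 24 h; transcripts are amplified, fluorescently labelled and sized by capillary electrophoresis, with DMSO as baseline.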

[3] = ATG_AP_1_CIS: Attagene CIS-FACTORIAL HepG2 Assay for human Activator Protein 1 (AP-1) (AID 2282931); settings: HepG2 Attagene cis-factorial AP-1 reporter mRNA; actives raise or lower the signal
How it was run: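 Fluorescence of labelled PCR fragments separated by capillary electrophoresis gives reporter mRNA levels. HepG2 with transfected cis-regulated reporter units, 24 h exposure; DMSO serves as baseline for bidirectional curve fits.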

[4] = ATG_BRE_CIS: Attagene CIS-FACTORIAL HepG2 Assay for human Bone Morphogenetic Protein (BMP) Response Element (BRE) (AID 2282933); settings: HepG2 BMP response element reporter, Attagene transcription factor profiling; actives raise or lower the signal
How it was run: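 HepG2 cells transiently transfected with multiplexed cis-element reporter units were dosed with chemical for 24 h. Reporter mRNA was measured by RT-PCR with fluorescent labelling, HpaI digestion and capillary electrophoresis; bidirectional fitting relative to DMSO.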

[5] = molecular target: Retinoic acid receptor alpha (Homo sapiens) (UniProt P10276); assay: ATG_DR5_RAR_CIS: Attagene CIS-FACTORIAL HepG2 Assay for human Retinoic Acid Receptor Alpha (RARE), DR5 submotif (AID 2282934); settings: HepG2 Attagene cis-factorial RARE DR5 reporter, mRNA; actives raise or lower the signal
How it was run: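 HepG2, transient cis-reporter transfection, 24 h exposure. mRNA readout: RT-PCR, FAM label, HpaI cut, capillary electrophoresis. DMSO baseline, gain/loss fitting.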

[6] = molecular target: Transcription factor E2F1 (Homo sapiens) (UniProt Q01094); assay: ATG_E2F_CIS: Attagene CIS-FACTORIAL HepG2 Assay for human E2F Transcription Factor 1 (AID 2282935); settings: HepG2 Attagene cis-reporter, E2F reporter RNA transcripts; actives raise or lower the signal
How it was run: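 Fluorescent RT-PCR products, digested with HpaI for 2 h at 37 C, are separated by capillary electrophoresis. Source RNA comes from transfected HepG2 cultures treated for 24 h.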

[7] = ATG_E_Box_CIS: Attagene CIS-FACTORIAL HepG2 Assay for human Enhancer Box (E-box) (AID 2282936); settings: HepG2 E-box cis-reporter transcription, actives raise or lower the signal
How it was run: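 Fluorescent reporter fragments separated by capillary electrophoresis gave the signal; mRNA came from HepG2 cells transfected with cis-element reporters and treated 24 h. Curves fitted bidirectionally relative to DMSO controls.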

[8] = ATG_M_61_CIS: Attagene CIS-FACTORIAL HepG2 Assay for M61 Transcription Factor (Internal Marker) (AID 2282937); settings: HepG2 Attagene CIS-FACTORIAL M61 internal marker reporter; actives raise or lower the signal
How it was run: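 This endpoint serves as an internal background control within a multiplexed HepG2 cis-reporter panel. Cells are exposed for 24 h; reporter mRNA is amplified, fluorescently labelled and sized by capillary electrophoresis, with DMSO as negative control.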

[9] = ATG_EGR_CIS: Attagene CIS-FACTORIAL HepG2 Assay for human Early Growth Response 1 (EGR1) (AID 2282938); settings: HepG2 Attagene CIS-FACTORIAL EGR reporter mRNA; actives raise or lower the signal
How it was run: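 HepG2, transient MRTU transfection (cis promoters), 24 h compound. RNA → RT (oligo-dT) → PCR → 6-FAM labelling → HpaI cut → CE fluorescence. Bidirectional fit, DMSO baseline.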

[10] = ATG_M_19_CIS: Attagene CIS-FACTORIAL HepG2 Assay for M19 Transcription Factor (Internal Marker) (AID 2282939); settings: HepG2 Attagene CIS-FACTORIAL M19 internal marker reporter; actives raise or lower the signal
How it was run: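 HepG2 cells transiently transfected with cis-regulated multiple reporter transcription units were dosed for 24 h; reporter mRNA was quantified by RT-PCR, 6-FAM primer-extension labelling, HpaI digestion and capillary electrophoresis, with bidirectional fitting against DMSO baseline.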

[11] = ATG_ERE_CIS: Attagene CIS-FACTORIAL HepG2 Assay for Estrogen Response Element (ERE) (AID 2282940); settings: HepG2 ERE cis-reporter, Attagene RNA transcript; actives raise or lower the signal
How it was run: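 HepG2 cells transiently transfected with cis-promoter-driven multiplexed reporter transcription units report endogenous TF activity. After 24 h compound exposure, reporter mRNA is quantified by RT-PCR with capillary electrophoresis fluorescence; bidirectional fitting versus DMSO baseline.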

[12] = ATG_Ets_CIS: Attagene CIS-FACTORIAL HepG2 Assay for human Erythroblast Transformation Specific (ETS) (AID 2282941); settings: HepG2 ETS cis-reporter transcription; AC50: actives raise or lower the signal unless noted; outcome: actives raise or lower the signal unless noted
How it was run: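 Bidirectional fit versus DMSO of reporter mRNA signal, detected by RT-PCR and capillary electrophoresis in HepG2 cells transiently transfected with cis-element reporters and dosed 24 h.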

[13] = molecular target: Hepatocyte nuclear factor 3-beta (Homo sapiens) (UniProt Q9Y261); assay: ATG_FoxA2_CIS: Attagene CIS-FACTORIAL HepG2 Assay for human Forkhead box A2 (FOXA2) (AID 2282942); settings: HepG2 cis-reporter transcription factor activity, 24 h; actives raise or lower the signal
How it was run: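 Cells: HepG2, transient multiplex reporter transfection. Exposure 24 h. Detection: reporter-specific RT-PCR, fluorescent labelling, restriction digest, capillary electrophoresis. Analysis: bidirectional curve fit, DMSO as negative control.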

[14] = ATG_FoxO_CIS: Attagene CIS-FACTORIAL HepG2 Assay for human Forkhead box O (FoxO) (AID 2282943); settings: HepG2 Attagene cis-reporter, FoxO element, mRNA; actives raise or lower the signal
How it was run: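 Human hepatoma HepG2 cells carry transiently introduced reporter transcription units controlled by cis promoter elements. Chemical treatment lasted 24 h, and mRNA signal was compared with DMSO.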

[15] = ATG_GATA_CIS: Attagene CIS-FACTORIAL HepG2 Assay for human GATA Binding Protein (AID 2282944); settings: HepG2 GATA cis-element reporter, Attagene multiplex mRNA; actives raise or lower the signal
How it was run: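 HepG2 cells transiently transfected with multiplexed cis-element reporter units reflecting endogenous transcription factor activity; reporter mRNA measured after 24 h dosing by RT-PCR, 6-FAM labeling, HpaI digestion and capillary electrophoresis. Bidirectional fitting versus DMSO baseline.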

[16] = ATG_GLI_CIS: Attagene CIS-FACTORIAL HepG2 Assay for human Zinc Finger Protein GLI1 (AID 2282945); settings: HepG2, Attagene cis-factorial reporter mRNA, GLI element; actives raise or lower the signal
How it was run: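 Bidirectional curve fits relative to DMSO, using reporter mRNA levels from RT-PCR plus capillary electrophoresis. Cells were HepG2 transiently carrying cis-regulated reporter constructs, harvested 24 h after dosing.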

[17] = molecular target: Bile acid receptor (Homo sapiens) (UniProt Q96RI1); assay: ATG_IR1_CIS: Attagene CIS-FACTORIAL HepG2 Assay for human Nuclear Receptor Subfamily 1 Group H Member 4 (NR1H4), IR1 submotif (AID 2282946); settings: IR1 reporter transcription, actives raise or lower the signal
How it was run: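 HepG2 cells transiently transfected with multiplexed cis-element reporter units read endogenous transcription factor activity. After 24 h compound exposure, reporter mRNA was quantified by RT-PCR, fluorescent labelling, HpaI digestion and capillary electrophoresis; bidirectional fitting versus DMSO baseline.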

[18] = ATG_CMV_CIS: Attagene CIS-FACTORIAL HepG2 Assay for human CMV (Internal Marker) (AID 2282928); settings: HepG2 CMV promoter reporter, transcription factor profiling; actives raise or lower the signal;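 note: endpoint acts as a background internal control marker rather than a target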
How it was run: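 Reporter transcripts from transfected HepG2 cells are isolated after 24 h of chemical dosing, reverse-transcribed and amplified. Fragments labeled with 6-FAM are cut with HpaI and quantified by capillary electrophoresis; DMSO defines baseline.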

Hepatocyte nuclear factor 3-beta (Homo sapiens), sequence (Q9Y261 whole entry, looked up): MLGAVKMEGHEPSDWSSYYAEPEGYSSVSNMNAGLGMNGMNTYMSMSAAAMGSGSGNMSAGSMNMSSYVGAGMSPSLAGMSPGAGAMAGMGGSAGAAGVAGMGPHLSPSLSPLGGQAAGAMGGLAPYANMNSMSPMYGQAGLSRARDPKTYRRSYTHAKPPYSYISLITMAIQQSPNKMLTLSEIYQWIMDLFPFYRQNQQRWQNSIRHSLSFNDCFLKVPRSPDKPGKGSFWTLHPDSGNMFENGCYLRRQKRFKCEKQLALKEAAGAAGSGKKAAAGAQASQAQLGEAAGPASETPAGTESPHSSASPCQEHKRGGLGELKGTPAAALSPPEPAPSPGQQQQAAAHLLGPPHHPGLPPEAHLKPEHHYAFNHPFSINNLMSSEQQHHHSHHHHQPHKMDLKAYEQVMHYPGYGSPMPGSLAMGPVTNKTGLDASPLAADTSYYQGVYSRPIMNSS
Bile acid receptor (Homo sapiens), sequence (Q96RI1 whole entry, looked up): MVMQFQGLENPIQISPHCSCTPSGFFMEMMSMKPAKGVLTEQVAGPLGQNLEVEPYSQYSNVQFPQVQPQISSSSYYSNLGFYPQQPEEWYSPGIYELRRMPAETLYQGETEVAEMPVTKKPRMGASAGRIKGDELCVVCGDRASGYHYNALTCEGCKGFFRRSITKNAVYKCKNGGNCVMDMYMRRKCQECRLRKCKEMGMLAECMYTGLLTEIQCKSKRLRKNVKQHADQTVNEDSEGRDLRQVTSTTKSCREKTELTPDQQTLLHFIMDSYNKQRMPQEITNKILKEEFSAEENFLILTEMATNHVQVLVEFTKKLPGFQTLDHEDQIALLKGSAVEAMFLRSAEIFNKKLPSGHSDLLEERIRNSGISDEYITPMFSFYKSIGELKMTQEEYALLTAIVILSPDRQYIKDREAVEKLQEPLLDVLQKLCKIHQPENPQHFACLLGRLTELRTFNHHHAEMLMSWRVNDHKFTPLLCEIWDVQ
CCAAT/enhancer-binding protein beta (Homo sapiens), sequence (P17676 whole entry, looked up): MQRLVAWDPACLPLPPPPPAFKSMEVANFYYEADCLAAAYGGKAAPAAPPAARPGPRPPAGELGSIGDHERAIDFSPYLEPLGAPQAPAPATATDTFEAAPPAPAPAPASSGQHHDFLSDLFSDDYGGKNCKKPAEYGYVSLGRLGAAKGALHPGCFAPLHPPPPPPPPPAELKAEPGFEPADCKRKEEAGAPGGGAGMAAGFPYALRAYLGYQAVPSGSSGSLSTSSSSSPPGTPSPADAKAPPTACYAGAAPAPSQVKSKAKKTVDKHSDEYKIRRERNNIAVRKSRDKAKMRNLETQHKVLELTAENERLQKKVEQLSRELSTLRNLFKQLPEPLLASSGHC
Transcription factor E2F1 (Homo sapiens), sequence (Q01094 whole entry, looked up): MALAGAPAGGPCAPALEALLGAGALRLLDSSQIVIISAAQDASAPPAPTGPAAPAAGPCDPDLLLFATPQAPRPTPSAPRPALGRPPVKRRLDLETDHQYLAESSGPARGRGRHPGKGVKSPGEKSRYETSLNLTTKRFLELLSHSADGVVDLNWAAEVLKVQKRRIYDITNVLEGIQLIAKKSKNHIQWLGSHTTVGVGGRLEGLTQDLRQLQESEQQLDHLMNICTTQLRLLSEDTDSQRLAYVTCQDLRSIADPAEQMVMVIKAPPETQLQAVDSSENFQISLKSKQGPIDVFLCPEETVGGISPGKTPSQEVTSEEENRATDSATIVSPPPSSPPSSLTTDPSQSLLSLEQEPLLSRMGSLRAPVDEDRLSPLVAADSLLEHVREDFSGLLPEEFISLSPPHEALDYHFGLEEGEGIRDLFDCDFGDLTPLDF
Retinoic acid receptor alpha (Homo sapiens), sequence (P10276 whole entry, looked up): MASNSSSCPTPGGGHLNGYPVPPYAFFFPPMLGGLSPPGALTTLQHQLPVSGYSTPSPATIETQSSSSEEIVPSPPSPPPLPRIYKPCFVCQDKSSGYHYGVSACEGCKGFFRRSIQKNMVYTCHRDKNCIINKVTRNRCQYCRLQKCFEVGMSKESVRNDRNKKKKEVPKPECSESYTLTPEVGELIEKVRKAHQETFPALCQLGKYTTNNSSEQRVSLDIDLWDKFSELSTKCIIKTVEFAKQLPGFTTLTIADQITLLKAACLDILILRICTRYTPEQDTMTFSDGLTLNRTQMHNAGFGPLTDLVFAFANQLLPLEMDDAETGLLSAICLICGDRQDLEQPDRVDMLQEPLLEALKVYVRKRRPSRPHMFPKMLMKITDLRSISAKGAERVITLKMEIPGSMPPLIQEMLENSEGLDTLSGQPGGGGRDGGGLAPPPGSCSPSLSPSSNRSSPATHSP

SMILES	outcome [1]	AC50 [2]	outcome [2]	outcome [3]	outcome [4]	outcome [5]	outcome [6]	outcome [7]	outcome [8]	outcome [9]	outcome [10]	outcome [11]	outcome [12]	outcome [13]	outcome [14]	outcome [15]	outcome [16]	outcome [17]	outcome [18]	AC50 [11]
Cc1ccccc1C(OCCN(C)C)c1ccccc1 (stereo not drawn)	inactive	135 µM (active)	inactive	inactive	inactive	inactive	inactive	inactive	inactive	inactive	inactive	inactive	inactive	inactive	inactive	inactive	inactive	inactive	–	–
O=C(F)C(F)(F)C(F)(F)C(F)(F)C(F)F	inactive	–	inactive	inactive	inactive	inactive	inactive	inactive	–	inactive	inactive	inactive	–	inactive	–	inactive	inactive	inactive	inactive	–
O=c1cc(-c2ccccc2)oc2ccc3ccccc3c12	inactive	–	inactive	inactive	inactive	–	inactive	inactive	inactive	inactive	inactive	–	–	inactive	inactive	inactive	–	–	inactive	1.19 µM (active) and 521 nM (active)
OCC(F)(F)C(F)(F)C(F)(F)C(F)(F)C(F)(F)C(F)(F)C(F)(F)C(F)(F)C(F)(F)C(F)(F)C(F)(F)F	inactive	–	inactive	inactive	inactive	inactive	inactive	inactive	–	inactive	inactive	–	inactive	inactive	–	inactive	inactive	inactive	inactive	72.3 µM (active)
